Screening results (PubChem)
In the library only some 0.54% were active in any assay of this set; here they are far more common.
CatS inh = inhibitors of human cathepsin S. recombinant cathepsin S, AMC dipeptide fluorescence, pooled mixtures. P25774. inhibition, %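 (tested at 5 µM per compound within 10-compound mixtures)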. AID 501. actives 0.06% (n = 62,000); in the data active means inhibition above about 32%, passing the limit was not always enough;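 further: 0% = enzyme without compound and 100% = blank without enzyme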
Target sequence (P25774 115-331 limits assumed): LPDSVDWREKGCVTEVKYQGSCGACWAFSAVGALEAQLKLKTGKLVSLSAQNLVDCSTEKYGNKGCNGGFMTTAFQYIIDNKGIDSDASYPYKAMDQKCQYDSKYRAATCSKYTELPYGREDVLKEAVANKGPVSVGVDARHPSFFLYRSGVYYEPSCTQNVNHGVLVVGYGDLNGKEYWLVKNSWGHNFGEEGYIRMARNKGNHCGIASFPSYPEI
CatL block = inhibitors of human cathepsin L. P07711. purified cathepsin L, fluorogenic substrate, fluorescence. inhibition, %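 (tested at 10 µM)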. actives 0.17% (n = 58,000). AID 460; in the data active means inhibition above about 45%;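 further: 0% = enzyme with no compound and 100% = no enzyme blank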
Target sequence (P07711 114-288 limits assumed): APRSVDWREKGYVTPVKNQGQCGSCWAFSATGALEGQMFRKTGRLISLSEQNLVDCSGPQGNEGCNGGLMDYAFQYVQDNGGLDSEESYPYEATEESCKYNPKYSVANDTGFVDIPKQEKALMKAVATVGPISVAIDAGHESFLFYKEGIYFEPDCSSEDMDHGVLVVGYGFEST
Target sequence (P07711 292-333 limits assumed): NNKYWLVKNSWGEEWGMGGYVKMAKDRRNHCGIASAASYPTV
Cathepsin G inh = cathepsin G (human) inhibition. purified enzyme, AMC-tetrapeptide fluorescence, pooled mixtures. AID 581. actives 0.2% (n = 62,000). P08311. inhibition, % at 5 µM (by protocol);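 active means inhibition above 20% in each of the two mixture wells holding the compound; inactive means inhibition of 20% or less in either well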;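 further: 0% = enzyme control without mixture and 100% = blank lacking enzyme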
C1s block = blocks human complement C1s protease activity; P09871; purified C1s, fluorogenic AMC substrate, pooled mixtures; mean inhibition % of two 10-compound mixtures (active compounds read high), % at 5 µM (by protocol); actives 0.16% (n = 62,000); AID 538;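 active means inhibition above 20% in each of the two 10-compound mixture wells holding the compound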;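 further: 0% = enzyme wells lacking compound mixture and 100% = no-enzyme blank wells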
CatB block = human cathepsin B inhibition; purified cathepsin B, fluorogenic substrate, fluorescence; inhibition, %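 (tested at 10 µM)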; actives 0.1% (n = 63,000); in the data active means inhibition above about 21%;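 further: 0% = enzyme with no compound and 100% = no enzyme blank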
CatB mixtures = human cathepsin B inhibition by mixtures; P07858; Purified cathepsin B, AMC dipeptide fluorescence, compound mixtures; inhibition, %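 (ten-compound pools at 5 µM per compound and 50 µM total)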; actives 0.06% (n = 62,000); AID 488; in the data active means inhibition above about 22%, passing the limit was not always enough;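 further: 0% = enzyme without compound and 100% = no enzyme blank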
* marks the source's active call; other numbers are inactive results; ? = inconclusive; · = no result given.

SMILES	CatS inh	CatL block	Cathepsin G inh	C1s block	CatB block	CatB mixtures
O=C(Oc1ccc2c(c1)OCC2=O)c1ccccc1	0	-1	12	43*	5	2
COc1cccc(NC(=O)CCP(C)(=O)O)c1	16	11	11	63*	2	6
COc1cccc(NC(=O)Cc2ccccc2)c1	14	16	-13	-13	10	8
CSc1nc(-c2ccco2)nn1S(=O)(=O)c1ccc(C)cc1	-2	·	9	-5	-2	4
CC1=C(C)CS(=O)N(S(=O)(=O)c2ccc(Cl)cc2)C1 (stereo unspecified)	6	·	9	7	24*	32*
CCOC(=O)c1ccccc1NC(=O)Cn1c(-c2nonc2N)nc2ccccc21	-5	44	7	11	59*	5
CC1CCCN(C(=O)Cn2c(-c3nonc3N)nc3ccccc32)C1 (stereo unspecified)	-1	18	7	12	6	6
COC(=O)Sc1nc(N2CCOCC2)c2c(c1C#N)CC(C)(C)OC2	·	3	·	·	47*	·
c1ccc(Nc2cc(Nc3ccccc3)[nH]n2)cc1	17	5	14	8	5	6
Cc1ccc(NC(=O)CSc2nnc(-c3ccco3)c(-c3ccco3)n2)cc1	·	6	·	·	16	·
CC(=O)c1cn(CC(=O)NCc2ccc3c(c2)OCO3)c2ccccc12	14	8	14	64*	0	8
COc1ccc(C(=O)n2cnc(N)n2)cc1	-4	-1	70*	9	0	1
Cc1onc(COc2ccccc2O)c1Br	1	-10	-3	-19	-5	6
Cc1ccc(S(=O)(=O)N2CCCC2C(=O)NC2CCCCC2)cc1 (stereo unspecified)	12	18	6	1	2	2
Cc1ccccc1S(=O)(=O)NC1OC(=O)C(Cl)=C1Cl (stereo unspecified)	-7	-11	7	-8	2	3
O=C(Nc1ccc(Nc2ccccc2)cc1)C1CC1	-6	7	6	-24	22*	-8
CS(=O)(=O)N(CC(=O)N1CCCCC1)C1CCCCC1	5	3	0	2	2	3
COc1ccc(C2C(C(=O)c3cccs3)=C(O)C(=O)N2c2nnc(C)s2)cc1OC (stereo unspecified)	6	2	11	3	-5	-2
Cc1ccc(C(=O)n2cnnc2N)cc1C	6	4	85*	18	7	1
Cc1ccc(Cl)cc1N1CCN(C(=O)C2CCN(c3nnc(-n4cccc4)s3)CC2)CC1	-8	4	10	16	4	5
COc1ccc(-c2cc(C(=O)NCc3ccc(Cl)cc3)no2)cc1OC	9	0	55*	7	-1	1
COc1ccc(-c2cc(C(=O)NCc3ccccc3)no2)cc1OC	-1	-2	11	-11	-3	6
Cc1ccc(S(=O)(=O)n2nc(OC(=O)c3ccco3)cc2N)cc1	19	12	20	20	76*	59*
CCCCN(CC)CCNC(=O)c1cc2c(=O)n(C)c3ccccc3c2n1C	57*	-1	7	2	-1	3
O=C(C1CCCN1C(=O)c1cccs1)N1CCc2ccccc21 (stereo unspecified)	-4	16	10	-3	-1	-7
SMILES	CatS inh	CatL block	Cathepsin G inh	C1s block	CatB block	CatB mixtures
CCOC(=O)C1=C(C)NC(C)=C(C(=O)OC)C1c1cccc(Cl)c1Cl (stereo unspecified)	-2	3	10	-1	34*	-8
CCNC(=O)C1CC(=O)N(CC)C(=Nc2cc(Cl)c(O)c(Cl)c2)S1 (stereo unspecified)	-5	-1	-6	26	-1	0
COc1ccccc1-c1cc(C(F)(F)F)nc(N2CCN(c3ccccc3)CC2)n1	-9	105*	3	11	5	0
COc1ccc(N(CC(=O)NCC2CCCO2)S(=O)(=O)c2c(C)noc2C)cc1 (stereo unspecified)	2	3	0	-12	32*	0
O=C(CN1C(=O)COc2ccccc21)N(Cc1cccnc1)Cc1ccccc1F	6	1	9	8	-1	5
COc1cc(C)nc(NS(=O)(=O)c2ccccc2)n1	12	-7	9	22*	2	4
Cc1ccc(SCC(=O)NCc2ccco2)cc1	6	21	5	14	3	-1
O=C(Nc1cccc2nsnc12)C1CC(=O)N(c2ccccc2)C1 (stereo unspecified)	8	-16	-3	-21	7	9
COc1ccc(OC)c(C2C(C#N)=C(N)Oc3cc(C)n(Cc4ccccn4)c(=O)c32)c1 (stereo unspecified)	·	63*	·	·	2	·
COc1ccc(CNC(=O)c2cc(-c3ccc(OC)c(OC)c3)on2)cc1	17	-4	32*	22*	8	7
COc1cccc(C2=CC(c3cccc(OC)c3OC)n3nnnc3N2)c1 (stereo unspecified)	-4	0	34	30*	4	5
CCOC(=O)N1CC=C2C(C#N)=C(N)C(C#N)(C#N)[C@H](c3ccc(OCC)c(OCC)c3)[C@H]2C1	22	33	0	-7	0	-1
CC(=O)NC(=O)NC1OC(=O)C(Cl)=C1Cl (stereo unspecified)	9	25	12	18	21*	?
COC(=O)c1cc(Br)c(=O)n(CCC2=CCCCC2)c1	11	-1	-5	-23	5	6
CCC(=O)Oc1ccc(C(CC)C(CC)c2ccc(OC(=O)CC)cc2)cc1 (stereo unspecified)	-5	6	9	22*	2	4
COc1ccc(C2C(C(=O)c3cccs3)=C(O)C(=O)N2c2nncs2)cc1 (stereo unspecified)	11	-3	22*	13	0	2
COc1ccc(-n2c(SCC(=O)N3CCN(c4ccccc4)CC3)nc3c(c2=O)SCC3)cc1	-5	-7	6	0	0	4
COc1ccccc1Nc1nc(C2(C)CCC(=O)O2)cs1 (stereo unspecified)	-1	5	10	9	3	5
CC(C)C[C@H](N)c1nnc(S(=O)(=O)Cc2cccc(F)c2)o1	15	46*	3	-11	6	2
O=C(C1CCN(c2nnc(-n3cccc3)s2)CC1)N1CCN(Cc2ccc3c(c2)OCO3)CC1	6	53*	7	0	2	-6
COc1ccc(C(=O)N2CCSC2=S)cc1OC	6	2	3	14	3	2
N#CC(c1nc2ccccc2nc1N1CCCC1)S(=O)(=O)c1cccs1 (stereo unspecified)	0	-1	-11	-62	3	-1
